Data published in PubChem BioAssay (EPA / NIEHS).
Results filed as inconclusive are left out. Activity calls are given as the source filed them. The calls were made as follows, unless noted: active = hit-call score of the fitted dose curve at least 0.9, where 1 is the maximum; inactive = score below 0.9.

Experiments:
[1] = target: Paired box protein Pax-6 (Homo sapiens) (UniProt P26367); experiment: ATG_Pax6_CIS: Attagene CIS-FACTORIAL HepG2 Assay for human Paired Box 6 (PAX6) (AID 2282956); conditions: HepG2 CIS-FACTORIAL PAX6 reporter transcription, RNA readout; actives raise or lower the signal
Paired box protein Pax-6 (Homo sapiens), sequence (P26367 whole entry, looked up): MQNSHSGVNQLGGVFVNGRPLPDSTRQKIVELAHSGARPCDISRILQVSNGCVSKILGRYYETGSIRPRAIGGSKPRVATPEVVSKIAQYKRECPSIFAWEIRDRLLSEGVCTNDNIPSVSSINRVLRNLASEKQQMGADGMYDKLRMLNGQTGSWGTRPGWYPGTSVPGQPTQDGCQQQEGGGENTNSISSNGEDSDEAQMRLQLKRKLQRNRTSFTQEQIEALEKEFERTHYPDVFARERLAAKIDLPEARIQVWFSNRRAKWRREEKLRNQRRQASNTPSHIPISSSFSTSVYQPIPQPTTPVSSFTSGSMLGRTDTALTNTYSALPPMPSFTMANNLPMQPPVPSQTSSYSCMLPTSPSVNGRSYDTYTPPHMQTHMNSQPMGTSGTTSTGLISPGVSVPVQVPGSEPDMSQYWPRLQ
How it was run: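 Readout: reporter transcript fluorescence after RT-PCR and capillary electrophoresis. Cells: HepG2, transiently transfected with cis-regulated MRTUs. Exposure 24 h. Gain or loss of signal fitted bidirectionally relative to DMSO.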

[2] = ATG_PXRE_CIS: Attagene CIS-FACTORIAL HepG2 Assay for human Pregnane X Receptor Element (PXRE) (AID 2282957); conditions: HepG2 Attagene CIS-FACTORIAL PXRE reporter, mRNA; actives raise or lower the signal
How it was run: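 Reporter transcripts under endogenous PXR-responsive cis-regulation quantified from total RNA of transfected HepG2 cells 24 h post-dosing, via RT-PCR with fluorescent primer extension and capillary electrophoresis. Gain or loss of signal fitted against DMSO baseline.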

[3] = ATG_Sox_CIS: Attagene CIS-FACTORIAL HepG2 Assay for human SRY-box transcription factor (SOX) (AID 2282960); conditions: HepG2 Attagene cis-factorial SOX reporter, mRNA; actives raise or lower the signal
How it was run: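 Cells were transfected with reporter constructs under cis-regulatory promoters, then exposed to chemicals for 24 h. Reporter transcripts were quantified by fluorescence after RT-PCR and capillary electrophoresis; activity was fitted in both directions against DMSO.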

[4] = target: Transcription factor Sp1 (Homo sapiens) (UniProt P08047); experiment: ATG_Sp1_CIS: Attagene CIS-FACTORIAL HepG2 Assay for human Specificity Protein 1 (Sp1) (AID 2282961); conditions: HepG2 Sp1 cis-reporter transcription, actives raise or lower the signal
Transcription factor Sp1 (Homo sapiens), sequence (P08047 whole entry, looked up): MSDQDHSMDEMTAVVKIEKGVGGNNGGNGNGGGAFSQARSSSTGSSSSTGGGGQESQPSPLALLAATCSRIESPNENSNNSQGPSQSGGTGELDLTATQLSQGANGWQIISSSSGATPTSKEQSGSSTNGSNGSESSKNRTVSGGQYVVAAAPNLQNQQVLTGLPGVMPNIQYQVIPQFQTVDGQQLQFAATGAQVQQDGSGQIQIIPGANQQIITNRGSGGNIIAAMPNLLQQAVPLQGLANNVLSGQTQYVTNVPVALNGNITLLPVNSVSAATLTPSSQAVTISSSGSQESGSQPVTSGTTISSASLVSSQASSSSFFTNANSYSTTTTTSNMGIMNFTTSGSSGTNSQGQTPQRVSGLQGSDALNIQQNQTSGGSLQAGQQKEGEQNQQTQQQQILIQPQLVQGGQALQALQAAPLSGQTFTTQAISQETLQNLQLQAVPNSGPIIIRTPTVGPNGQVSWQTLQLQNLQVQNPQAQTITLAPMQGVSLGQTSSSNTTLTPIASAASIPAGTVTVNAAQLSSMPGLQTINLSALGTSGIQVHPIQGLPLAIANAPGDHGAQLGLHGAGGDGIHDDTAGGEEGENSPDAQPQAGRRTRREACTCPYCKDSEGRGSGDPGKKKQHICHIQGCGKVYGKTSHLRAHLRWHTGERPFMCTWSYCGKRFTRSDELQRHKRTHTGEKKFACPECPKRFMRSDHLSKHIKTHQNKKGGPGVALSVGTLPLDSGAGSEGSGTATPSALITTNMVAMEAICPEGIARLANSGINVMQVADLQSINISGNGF
How it was run: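 Measures mRNA induction of an Sp1-linked reporter in HepG2 cells 24 h post-dosing. Multiplexed reporters read by RT-PCR and capillary electrophoresis; DMSO serves as negative control and baseline.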

[5] = target: Signal transducer and activator of transcription 3 (Homo sapiens) (UniProt P40763); experiment: ATG_STAT3_CIS: Attagene CIS-FACTORIAL HepG2 Assay for human Signal Transducer and Activator of Transcription 3 (STAT3) (AID 2282963); conditions: HepG2, Attagene cis-factorial STAT3 reporter transcription; actives raise or lower the signal
Signal transducer and activator of transcription 3 (Homo sapiens), sequence (P40763 whole entry, looked up): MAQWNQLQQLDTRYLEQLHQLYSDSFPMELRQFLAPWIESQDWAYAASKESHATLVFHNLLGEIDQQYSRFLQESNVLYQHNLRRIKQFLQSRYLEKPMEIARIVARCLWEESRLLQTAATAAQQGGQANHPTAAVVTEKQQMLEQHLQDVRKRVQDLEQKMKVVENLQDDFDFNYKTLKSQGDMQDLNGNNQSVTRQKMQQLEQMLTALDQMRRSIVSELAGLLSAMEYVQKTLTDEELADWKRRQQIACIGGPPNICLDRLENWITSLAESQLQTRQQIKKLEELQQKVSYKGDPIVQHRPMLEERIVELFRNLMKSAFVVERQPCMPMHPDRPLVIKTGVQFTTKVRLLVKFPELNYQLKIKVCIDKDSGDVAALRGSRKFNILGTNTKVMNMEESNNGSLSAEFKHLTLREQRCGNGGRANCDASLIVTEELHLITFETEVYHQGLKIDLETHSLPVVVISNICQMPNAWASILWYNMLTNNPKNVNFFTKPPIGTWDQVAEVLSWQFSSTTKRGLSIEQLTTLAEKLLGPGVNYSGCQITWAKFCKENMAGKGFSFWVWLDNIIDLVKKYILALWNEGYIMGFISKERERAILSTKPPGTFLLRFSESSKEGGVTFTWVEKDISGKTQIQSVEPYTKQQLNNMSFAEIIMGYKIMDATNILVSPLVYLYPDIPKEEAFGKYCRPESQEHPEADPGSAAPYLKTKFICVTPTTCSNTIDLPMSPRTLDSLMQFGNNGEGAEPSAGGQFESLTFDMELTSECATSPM
How it was run: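 Readout is reporter transcript quantified by RT-PCR and capillary electrophoresis, with 6-FAM primer extension and HpaI digestion. Total RNA is taken 24 h after dosing transiently transfected HepG2 carrying cis-regulated reporter units. Bidirectional fit against DMSO.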

[6] = ATG_TCF_b_cat_CIS: Attagene CIS-FACTORIAL HepG2 Assay for human T-Cell-Factor with beta-catenin (TCF/b-cat) (AID 2282965); conditions: HepG2 TCF/beta-catenin cis-reporter transcription, actives raise or lower the signal
How it was run: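 Endogenous TCF/LEF activity read as reporter transcript level via RT-PCR and capillary electrophoresis fluorescence in transfected HepG2, 24 h exposure; gain or loss of signal fitted against DMSO controls.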

[7] = ATG_TAL_CIS: Attagene CIS-FACTORIAL HepG2 Assay for human TAL Basal Promoter (AID 2282966); conditions: HepG2 Attagene cis-factorial TAL promoter reporter; actives raise or lower the signal;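 also: background control endpoint measuring basal TAL promoter reporter mRNA not a specific factor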
How it was run: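 Background-control endpoint: basal TAL promoter reporter transcripts in transiently transfected HepG2, measured 24 h after dosing. Read-out by RT-PCR with fluorescent primer extension and capillary electrophoresis; gain or loss of signal fitted relative to DMSO.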

[8] = ATG_TGFb_CIS: Attagene CIS-FACTORIAL HepG2 Assay for human Transforming Growth Factor (TGF) (AID 2282967); conditions: HepG2 Attagene CIS TGFb reporter, mRNA transcription; actives raise or lower the signal
How it was run: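 HepG2 cells transiently transfected with cis-promoter-driven multiple reporter units measure endogenous TF activity; reporter mRNA quantified at 24 h by RT-PCR, FAM labeling, HpaI digestion and capillary electrophoresis. Bidirectional fit vs DMSO.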

[9] = ATG_VDRE_CIS: Attagene CIS-FACTORIAL HepG2 Assay for human Vitamin D Receptor Element (VDRE) (AID 2282968); conditions: HepG2 VDRE cis-reporter transcription, actives raise or lower the signal
How it was run: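 Readout is VDRE-driven reporter mRNA reflecting endogenous factor activity in human HepG2 cells, sampled 24 h post-dose. Quantification used labelled RT-PCR products separated by capillary electrophoresis; bidirectional analysis relative to DMSO.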

[10] = target: Nuclear receptor subfamily 1 group I member 3 (Homo sapiens) (UniProt Q14994); experiment: ATG_CAR_TRANS: Attagene TRANS-FACTORIAL HepG2 Assay for human Constitutive Androstane Receptor (CAR) (AID 2282969; active = hit-call score of the fitted dose curve at least 0.9, where 1 is the maximum;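 also: activators raise reporter mRNA above DMSO so AC50 marks induction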); conditions: HepG2 Attagene TRANS-FACTORIAL CAR reporter
Nuclear receptor subfamily 1 group I member 3 (Homo sapiens), sequence (Q14994 whole entry, looked up, the tested form may be a part): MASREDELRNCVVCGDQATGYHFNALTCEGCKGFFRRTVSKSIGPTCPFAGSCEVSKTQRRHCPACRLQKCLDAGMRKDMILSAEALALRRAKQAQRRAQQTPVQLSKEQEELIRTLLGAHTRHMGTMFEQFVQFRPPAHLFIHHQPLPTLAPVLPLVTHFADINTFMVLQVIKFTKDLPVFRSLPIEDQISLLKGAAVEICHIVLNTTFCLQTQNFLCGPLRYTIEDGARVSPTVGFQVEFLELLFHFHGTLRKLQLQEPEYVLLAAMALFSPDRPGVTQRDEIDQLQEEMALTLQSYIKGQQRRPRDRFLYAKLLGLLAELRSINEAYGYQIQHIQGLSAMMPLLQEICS
How it was run: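 Signal is reporter mRNA induction relative to DMSO, measured 24 h after dosing by RT-PCR with fluorescent primer extension and capillary electrophoresis. Human HepG2 liver cells carried transiently transfected chimeric NR-Gal4/GAL4-UAS reporter constructs.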

[11] = target: Estrogen receptor (Homo sapiens) (UniProt P03372); experiment: ATG_ERa_TRANS: Attagene TRANS-FACTORIAL HepG2 Assay for human Estrogen Receptor alpha (ERa) (AID 2282970; active = hit-call score of the fitted dose curve at least 0.9, where 1 is the maximum); conditions: HepG2 Attagene TRANS ERa GAL4 reporter, mRNA
Estrogen receptor (Homo sapiens), sequence (P03372 whole entry, looked up, the tested form may be a part): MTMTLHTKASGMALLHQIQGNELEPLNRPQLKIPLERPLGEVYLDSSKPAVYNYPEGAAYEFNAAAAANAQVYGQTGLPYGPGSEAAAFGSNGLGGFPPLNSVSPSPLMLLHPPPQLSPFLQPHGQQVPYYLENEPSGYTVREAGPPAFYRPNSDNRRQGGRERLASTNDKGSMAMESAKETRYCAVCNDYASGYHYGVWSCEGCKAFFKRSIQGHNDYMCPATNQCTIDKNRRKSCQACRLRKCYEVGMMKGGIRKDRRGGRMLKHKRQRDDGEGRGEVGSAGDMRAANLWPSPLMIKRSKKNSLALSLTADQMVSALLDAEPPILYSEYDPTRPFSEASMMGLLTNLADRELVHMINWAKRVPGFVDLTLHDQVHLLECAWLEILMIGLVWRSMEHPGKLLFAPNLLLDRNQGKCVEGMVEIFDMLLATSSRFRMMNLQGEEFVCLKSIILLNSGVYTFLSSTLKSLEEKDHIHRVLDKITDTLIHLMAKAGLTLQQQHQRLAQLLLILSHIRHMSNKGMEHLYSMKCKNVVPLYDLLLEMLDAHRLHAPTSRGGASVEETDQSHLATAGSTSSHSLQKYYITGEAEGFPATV
How it was run: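 Reporter transcripts were measured 24 h after dosing by RT-PCR with fluorescent primer extension and capillary electrophoresis. The system is transiently transfected HepG2 expressing exogenous NR-Gal4 chimeras driving GAL4-UAS reporters; DMSO is the baseline.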

[12] = target: X-box-binding protein 1 (Homo sapiens) (UniProt P17861); experiment: ATG_Xbp1_CIS: Attagene CIS-FACTORIAL HepG2 Assay for human X-box Binding Protein 1 (XBP1) (AID 2282972); conditions: HepG2 XBP1 cis-element reporter, Attagene multiplex; actives raise or lower the signal
X-box-binding protein 1 (Homo sapiens), sequence (P17861 whole entry, looked up, the tested form may be a part): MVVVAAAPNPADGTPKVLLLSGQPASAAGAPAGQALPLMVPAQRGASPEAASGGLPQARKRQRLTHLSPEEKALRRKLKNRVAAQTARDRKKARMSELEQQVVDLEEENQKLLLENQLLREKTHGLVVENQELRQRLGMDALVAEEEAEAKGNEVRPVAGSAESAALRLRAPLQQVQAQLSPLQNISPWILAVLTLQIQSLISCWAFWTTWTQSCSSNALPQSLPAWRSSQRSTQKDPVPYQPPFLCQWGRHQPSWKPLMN
How it was run: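 Read-out: fluorescent reporter mRNA fragments resolved by capillary electrophoresis after RT-PCR. Human HepG2 liver cells carried transfected cis-promoter reporter units and were exposed to chemicals for 24 hours. Gain or loss of signal fitted relative to DMSO baseline.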

[13] = ATG_M_19_TRANS: Attagene TRANS-FACTORIAL HepG2 Assay for M19 Transcription Factor (Internal Marker) (AID 2282974; active = hit-call score of the fitted dose curve at least 0.9, where 1 is the maximum); conditions: HepG2 Attagene TRANS-FACTORIAL M19 internal marker reporter
How it was run: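 After transfection of HepG2 with GAL4-UAS-driven reporter constructs, cells are dosed for 24 h. Total RNA is reverse-transcribed, reporter sequences PCR-amplified and labelled, then HpaI-digested and sized by capillary electrophoresis.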

[14] = ATG_GAL4_TRANS: Attagene TRANS-FACTORIAL HepG2 Assay for GAL4 (Internal Marker) (AID 2282976; active = hit-call score of the fitted dose curve at least 0.9, where 1 is the maximum); conditions: HepG2 Attagene TRANS GAL4 internal marker reporter
How it was run: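 In transfected human HepG2 liver cells dosed 24 h, GAL4 reporter mRNA serves as a baseline marker. Detection by RT-PCR with fluorescent capillary electrophoresis, activity fitted upward relative to DMSO.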

[15] = target: Estrogen-related receptor gamma (Homo sapiens) (UniProt P62508); experiment: ATG_ERRg_TRANS: Attagene TRANS-FACTORIAL HepG2 Assay for human Estrogen-Related Receptor gamma (ERRg) (AID 2282977; active = hit-call score of the fitted dose curve at least 0.9, where 1 is the maximum;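 also: hits increase reporter signal over DMSO so potencies reflect activators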); conditions: HepG2 Attagene TRANS reporter, ERRg transactivation
Estrogen-related receptor gamma (Homo sapiens), sequence (P62508 whole entry, looked up, the tested form may be a part): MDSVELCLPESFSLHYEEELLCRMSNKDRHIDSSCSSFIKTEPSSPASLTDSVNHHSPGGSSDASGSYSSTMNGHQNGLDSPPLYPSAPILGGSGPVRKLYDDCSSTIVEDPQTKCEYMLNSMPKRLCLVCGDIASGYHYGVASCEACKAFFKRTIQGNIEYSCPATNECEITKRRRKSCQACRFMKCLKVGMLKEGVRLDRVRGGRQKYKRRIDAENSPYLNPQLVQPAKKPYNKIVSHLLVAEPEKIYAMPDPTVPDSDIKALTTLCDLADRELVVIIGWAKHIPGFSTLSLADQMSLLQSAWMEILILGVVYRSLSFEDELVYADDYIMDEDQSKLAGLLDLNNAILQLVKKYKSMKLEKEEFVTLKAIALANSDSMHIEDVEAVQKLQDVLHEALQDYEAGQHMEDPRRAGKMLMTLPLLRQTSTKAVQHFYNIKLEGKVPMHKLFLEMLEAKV
How it was run: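 Exogenous NR-Gal4 chimera activity measured as reporter transcript induction after 24 h in transiently transfected HepG2 cells. RNA reverse-transcribed, PCR-amplified, 6-FAM-labelled and resolved by capillary electrophoresis; increase over DMSO baseline.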

[16] = ATG_PPRE_CIS: Attagene CIS-FACTORIAL HepG2 Assay for human Peroxisome Proliferator-activated Response Element (PPRE) (AID 2282958); conditions: HepG2 PPRE cis-element reporter, Attagene transcription factor profiling; actives raise or lower the signal
How it was run: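 Transcript-level reporter induction in transfected HepG2 cells after 24 h chemical exposure, quantified by fluorescence from RT-PCR products separated by capillary electrophoresis.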

[17] = ATG_RORE_CIS: Attagene CIS-FACTORIAL HepG2 Assay for human RAR-related Orphan Receptor Element (RORE) (AID 2282959); conditions: HepG2 Attagene cis-factorial RORE reporter, mRNA; actives raise or lower the signal
How it was run: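 Multiplexed reporter assay measuring mRNA induction from a cis promoter element in transiently transfected HepG2 cells after 24 h treatment. Detection via RT-PCR and capillary electrophoresis fluorescence; DMSO serves as baseline.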

[18] = ATG_SREBP_CIS: Attagene CIS-FACTORIAL HepG2 Assay for human Sterol Regulatory Element Binding (SREBP) (AID 2282962); conditions: HepG2 Attagene cis-factorial SREBP reporter, mRNA; actives raise or lower the signal
How it was run: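 Readout: fluorescent reporter-transcript peaks resolved by capillary electrophoresis after RT-PCR. Cells were human HepG2 carrying transfected cis-promoter reporter constructs, dosed for 24 h. Gain or loss of signal was fitted against DMSO controls.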

[19] = ATG_TA_CIS: Attagene CIS-FACTORIAL HepG2 Assay for human TA Basal Promoter (AID 2282964); conditions: HepG2 Attagene CIS-factorial TA basal promoter reporter; actives raise or lower the signal
How it was run: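 HepG2 cells transiently transfected with multiple reporter units under cis promoter elements, reporting endogenous transcription factor activity; this endpoint tracks the TA basal promoter as background control. Reporter mRNA after 24 h dosing measured by RT-PCR/capillary electrophoresis; bidirectional fits versus DMSO.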

[20] = target: Steroid hormone receptor ERR1 (Homo sapiens) (UniProt P11474); experiment: ATG_ERRa_TRANS: Attagene TRANS-FACTORIAL HepG2 Assay for human Estrogen-Related Receptor alpha (ERRa) (AID 2282971; active = hit-call score of the fitted dose curve at least 0.9, where 1 is the maximum); conditions: HepG2 Attagene TRANS reporter, ERRa transactivation
Steroid hormone receptor ERR1 (Homo sapiens), sequence (P11474 whole entry, looked up, the tested form may be a part): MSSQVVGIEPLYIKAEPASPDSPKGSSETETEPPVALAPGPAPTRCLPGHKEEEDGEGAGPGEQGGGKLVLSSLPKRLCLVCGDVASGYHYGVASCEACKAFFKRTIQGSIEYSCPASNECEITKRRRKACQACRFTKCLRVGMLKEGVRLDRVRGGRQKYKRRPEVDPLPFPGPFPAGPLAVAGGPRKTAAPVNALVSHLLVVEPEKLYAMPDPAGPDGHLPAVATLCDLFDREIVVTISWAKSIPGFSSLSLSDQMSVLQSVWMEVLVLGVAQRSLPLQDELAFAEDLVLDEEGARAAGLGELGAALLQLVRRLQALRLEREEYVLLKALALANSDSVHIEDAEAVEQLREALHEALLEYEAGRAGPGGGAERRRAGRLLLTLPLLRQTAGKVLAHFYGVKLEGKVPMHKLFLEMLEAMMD
How it was run: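 Reporter transcripts from ERRa-Gal4 chimera activity measured in transiently transfected human HepG2 cells 24 hours after dosing, using RT-PCR with 6-FAM primer extension, HpaI digestion and capillary electrophoresis; DMSO is baseline.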

Structure (SMILES): Cc1ncc([N+](=O)[O-])n1C
- outcome [1]: inactive
- AC50 [2]: 53.2 µM (active)
- outcome [3]: inactive
- outcome [4]: inactive
- outcome [5]: inactive
- outcome [6]: inactive
- outcome [7]: inactive
- outcome [8]: inactive
- outcome [9]: inactive
- outcome [10]: inactive
- outcome [11]: inactive
- outcome [12]: inactive
- outcome [13]: inactive
- outcome [14]: inactive
- outcome [15]: inactive

Structure (SMILES): COc1ccc(NC(=O)CC(C)=O)cc1
- outcome [1]: inactive
- outcome [16]: inactive
- outcome [17]: inactive
- outcome [3]: inactive
- outcome [4]: inactive
- outcome [18]: inactive
- outcome [19]: inactive
- outcome [6]: inactive
- outcome [7]: inactive
- outcome [8]: inactive
- outcome [9]: inactive
- outcome [10]: inactive
- outcome [12]: inactive
- outcome [13]: inactive
- outcome [14]: inactive

Structure (SMILES): CC(C)C(C)(C)C(C)(C)C(C)(C)S
- AC50 [2]: 4.43 µM (active)
- outcome [16]: inactive
- outcome [17]: inactive
- outcome [4]: inactive
- outcome [18]: inactive
- outcome [5]: inactive
- outcome [19]: inactive
- outcome [6]: inactive
- outcome [7]: inactive
- outcome [8]: inactive
- AC50 [9]: 6.65 µM (active)
- AC50 [11]: 40.8 µM (active)
- outcome [12]: inactive

Structure (SMILES): Clc1ccc(Cl)c(Cl)c1Cl
- outcome [2]: inactive
- outcome [16]: inactive
- outcome [17]: inactive
- outcome [3]: inactive
- outcome [4]: inactive
- outcome [18]: inactive
- outcome [19]: inactive
- outcome [6]: inactive
- outcome [7]: inactive
- AC50 [8]: 19.8 µM (active)
- outcome [9]: inactive
- outcome [12]: inactive
- outcome [13]: inactive
- outcome [14]: inactive

Structure (SMILES): NNc1nc(-c2ccc(N)cc2)cs1
- outcome [2]: inactive
- outcome [16]: inactive
- outcome [17]: inactive
- outcome [3]: inactive
- outcome [4]: inactive
- outcome [18]: inactive
- outcome [5]: inactive
- outcome [6]: inactive
- outcome [7]: inactive
- outcome [8]: inactive
- outcome [9]: inactive
- outcome [10]: inactive
- outcome [11]: inactive
- outcome [12]: inactive
- outcome [13]: inactive
- outcome [15]: inactive

Structure (SMILES): C=CC(=O)NCOCC(C)C
- AC50 [2]: 21 µM (active)
- outcome [3]: inactive
- outcome [4]: inactive
- outcome [18]: inactive
- outcome [5]: inactive
- outcome [19]: inactive
- outcome [6]: inactive
- outcome [7]: inactive
- outcome [8]: inactive
- outcome [12]: inactive
- outcome [13]: inactive

Structure (SMILES): CC(=O)O[C@H](CC(=O)[O-])C[N+](C)(C)C
- outcome [2]: inactive
- outcome [16]: inactive
- outcome [17]: inactive
- outcome [3]: inactive
- outcome [4]: inactive
- outcome [5]: inactive
- outcome [19]: inactive
- outcome [6]: inactive
- outcome [7]: inactive
- outcome [8]: inactive
- outcome [20]: inactive
- outcome [12]: inactive
- outcome [13]: inactive
- outcome [15]: inactive

Structure (SMILES): O=C1CCc2ccccc2O1
- outcome [2]: inactive
- outcome [16]: inactive
- outcome [3]: inactive
- outcome [4]: inactive
- outcome [18]: inactive
- outcome [5]: inactive
- outcome [19]: inactive
- outcome [6]: inactive
- outcome [7]: inactive
- outcome [9]: inactive
- outcome [12]: inactive
- outcome [14]: inactive
